In PubChem BioAssay AID1508601 (ICCB-Longwood Screening Facility, Harvard Medical School, 2020):
Among all 5,700 compounds or so, about 85 (1%) were called active. Cut-off read from the data, not from the text of the source: active = p53-positive nuclei above about 36% (passing the limit was not always enough); inactive = the rest. Only a selection was taken, and actives are over-represented in it overall.

Legend:
[1] = nuclear p53 accumulation, HPV+ cells – imaging, p53-positive nuclei imaging, 24 h, 48 h (AID 1508601); settings: 24/48 h
[2] = target: Cellular tumor antigen p53 (Homo sapiens) (UniProt P04637); assay: as above; settings: 24/48 h, stronger effect = higher value
Chain of Cellular tumor antigen p53 (Homo sapiens) (P04637 whole entry, looked up): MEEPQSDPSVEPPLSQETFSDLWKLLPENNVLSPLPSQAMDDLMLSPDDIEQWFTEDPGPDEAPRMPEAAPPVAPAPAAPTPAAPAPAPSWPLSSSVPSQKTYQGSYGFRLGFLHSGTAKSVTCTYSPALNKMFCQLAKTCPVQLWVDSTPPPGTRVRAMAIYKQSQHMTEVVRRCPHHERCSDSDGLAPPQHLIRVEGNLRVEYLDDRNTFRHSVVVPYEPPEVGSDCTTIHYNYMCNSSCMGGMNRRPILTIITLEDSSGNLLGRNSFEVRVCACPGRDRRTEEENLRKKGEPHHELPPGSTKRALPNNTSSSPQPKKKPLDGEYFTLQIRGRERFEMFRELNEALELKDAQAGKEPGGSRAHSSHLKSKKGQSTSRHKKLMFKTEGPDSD

[3] = measured here: cell number at 24 h, concentration not given here
[4] = measured here: cell number at 48 h, concentration not given here
[5] = measured here: p53 positive nuclei at 24 h, concentration not given here
[6] = measured here: cell number at 24 h, Library stock concentration: 80 uM
[7] = measured here: cell number at 24 h, Library stock concentration: 400 uM
[8] = measured here: cell number at 24 h, Library stock concentration: 2 mM
[9] = measured here: cell number at 24 h, Library stock concentration: 3.33 mM
[10] = measured here: cell number at 24 h, Library stock concentration: 10 mM
[11] = measured here: cell number at 48 h, Library stock concentration: 80 uM
[12] = measured here: cell number at 48 h, Library stock concentration: 400 uM
[13] = measured here: cell number at 48 h, Library stock concentration: 2 mM
[14] = measured here: cell number at 48 h, Library stock concentration: 3.33 mM
[15] = measured here: cell number at 48 h, Library stock concentration: 10 mM
[16] = Library stock concentration: 80 uM
[17] = Library stock concentration: 400 uM
[18] = Library stock concentration: 2 mM
[19] = Library stock concentration: 3.33 mM
[20] = Library stock concentration: 10 mM
[21] = measured here: p53 positive nuclei at 24 h, Library stock concentration: 80 uM
[22] = measured here: p53 positive nuclei at 24 h, Library stock concentration: 400 uM
[23] = measured here: p53 positive nuclei at 24 h, Library stock concentration: 2 mM
[24] = measured here: p53 positive nuclei at 24 h, Library stock concentration: 3.33 mM
[25] = measured here: p53 positive nuclei at 24 h, Library stock concentration: 10 mM

SMILES: COc1ccc(CNCC2COCCO2)cc1OC (stereo not given)
- nuclei count, normalised [1, 3]: 101%
- nuclei count, normalised [1, 4]: 103%
- p53-positive nuclei, normalised ([2]; concentration not given here): 0.0897% (inactive)
- p53-positive nuclei, normalised [2, 5]: 0.164%

SMILES: O=C(NOCC(O)CO)c1ccc(F)c(F)c1Nc1ccc(I)cc1F (stereo not given)
- nuclei count, normalised [1, 6]: 110%
- nuclei count, normalised [1, 7]: 101%
- nuclei count, normalised [1, 8]: 91.9%
- nuclei count, normalised [1, 9]: 96.8%
- nuclei count, normalised [1, 10]: 99.9%
- nuclei count, normalised [1, 11]: 106%
- nuclei count, normalised [1, 12]: 104%
- nuclei count, normalised [1, 13]: 95.8%
- nuclei count, normalised [1, 14]: 97.9%
- nuclei count, normalised [1, 15]: 95.8%
- p53-positive nuclei, normalised [2, 16]: -0.174% (inactive)
- p53-positive nuclei, normalised [2, 17]: -0.189% (inactive)
- p53-positive nuclei, normalised [2, 18]: 0.0424% (inactive)
- p53-positive nuclei, normalised [2, 19]: -0.685% (inactive)
- p53-positive nuclei, normalised [2, 20]: 0.268% (inactive)
- p53-positive nuclei, normalised [2, 21]: 0.00674%
- p53-positive nuclei, normalised [2, 22]: 0.0842%
- p53-positive nuclei, normalised [2, 23]: -0.07%
- p53-positive nuclei, normalised [2, 24]: -0.375%
- p53-positive nuclei, normalised [2, 25]: 0.0144%

SMILES: O=Nc1c(O)[nH]c2c(Cl)c(Cl)ccc12
- nuclei count, normalised [1, 6]: 111%
- nuclei count, normalised [1, 7]: 99.5%
- nuclei count, normalised [1, 8]: 83.2%
- nuclei count, normalised [1, 10]: 73.5%
- nuclei count, normalised [1, 11]: 109%
- nuclei count, normalised [1, 12]: 99%
- nuclei count, normalised [1, 13]: 54.9%
- nuclei count, normalised [1, 15]: 33.7%
- p53-positive nuclei, normalised [2, 16]: 0.16% (inactive)
- p53-positive nuclei, normalised [2, 17]: -0.101% (inactive)
- p53-positive nuclei, normalised [2, 18]: 48.3% (inactive)
- p53-positive nuclei, normalised [2, 20]: 84.3% (active)
- p53-positive nuclei, normalised [2, 21]: 0.217%
- p53-positive nuclei, normalised [2, 22]: 0.0912%
- p53-positive nuclei, normalised [2, 23]: 2.93%
- p53-positive nuclei, normalised [2, 25]: 8.66%

SMILES: CC(C)C(=O)Oc1ccc(CO)cc1C(CCN(C(C)C)C(C)C)c1ccccc1 (stereo not given)
- nuclei count, normalised [1, 9]: 113%
- nuclei count, normalised [1, 14]: 108%
- p53-positive nuclei, normalised [2, 19]: -0.0601% (inactive)
- p53-positive nuclei, normalised [2, 24]: -0.451%

SMILES: CCCCC[C@H](O)/C=C/[C@@H]1[C@H](CCCCCCC(=O)O)[C@H](O)C[C@H]1O
- nuclei count, normalised [1, 3]: 103%
- nuclei count, normalised [1, 4]: 107%
- p53-positive nuclei, normalised ([2]; concentration not given here): -0.142% (inactive)
- p53-positive nuclei, normalised [2, 5]: -0.0664%

SMILES: O=C1Cc2c([nH]c3ccc(Br)cc23)-c2ccccc2N1
- nuclei count, normalised [1, 3]: 97.1%
- nuclei count, normalised [1, 4]: 104%
- p53-positive nuclei, normalised ([2]; concentration not given here): -0.0157% (inactive)
- p53-positive nuclei, normalised [2, 5]: 0.0601%

SMILES: O=C1C(c2c(O)[nH]c3ccccc23)=Nc2ccccc21
- nuclei count, normalised [1, 9]: 97.7%
- nuclei count, normalised [1, 14]: 95.2%
- p53-positive nuclei, normalised [2, 19]: 0.364% (inactive)
- p53-positive nuclei, normalised [2, 24]: -0.221%

SMILES: O=Nc1c(-c2c(O)[nH]c3cc(Br)ccc23)[nH]c2ccccc12
- nuclei count, normalised [1, 6]: 102%
- nuclei count, normalised [1, 7]: 111%
- nuclei count, normalised [1, 8]: 106%
- nuclei count, normalised [1, 9]: 116%
- nuclei count, normalised [1, 10]: 63.9%
- nuclei count, normalised [1, 3]: 104%
- nuclei count, normalised [1, 11]: 106%
- nuclei count, normalised [1, 12]: 106%
- nuclei count, normalised [1, 13]: 91.1%
- nuclei count, normalised [1, 14]: 101%
- nuclei count, normalised [1, 15]: 46.7%
- nuclei count, normalised [1, 4]: 113%
- p53-positive nuclei, normalised [2, 16]: -0.018% (inactive)
- p53-positive nuclei, normalised [2, 17]: 0.858% (inactive)
- p53-positive nuclei, normalised [2, 18]: 4.32% (inactive)
- p53-positive nuclei, normalised [2, 19]: 1.69% (inactive)
- p53-positive nuclei, normalised [2, 20]: 89.3% (active)
- p53-positive nuclei, normalised ([2]; concentration not given here): 0.377% (inactive)
- p53-positive nuclei, normalised [2, 21]: -0.0496%
- p53-positive nuclei, normalised [2, 22]: 0.519%
- p53-positive nuclei, normalised [2, 23]: 1.14%
- p53-positive nuclei, normalised [2, 24]: 0.53%
- p53-positive nuclei, normalised [2, 25]: 71.9%
- p53-positive nuclei, normalised [2, 5]: 0.0936%
